A selection: hits, their analogues and other compounds. The true share with any hit is near 6.2%.
Lassa entry inh: qHTS for Inhibitors of binding or entry into cells for Lassa Virus; Lassa virus pseudotype entry inhibition, cell reporter; Potency, µM (titrated, usually from 37.9 µM), usual class: inhibitors; actives 1.2% (n = 300,000); AID 540256, 2011; calls by dose curve; tested in HEK293 cells; further: nearly all actives have a fitted effect of over 50% in size
Marburg entry inh: qHTS for inhibitors of binding or entry into cells for Marburg Virus; Potency, µM (doses to about 37.8 µM), usual class: inhibitors; AID 540276, 2011; actives 1.8% (n = 300,000); Marburg virus pseudotyped entry inhibition, cell reporter; calls by dose curve; tested in HEK293 cells
FMDV inh: High Throughput Screening for Foot and Mouth Disease Virus Antivirals | actives 1.2% (n = 410,000) | FMDV antiviral cell-based qHTS | AID 1159524, 2015 | Potency, µM (top dose mostly 57.9 µM), most hits filed as inhibitors; calls by dose curve; tested in HEK293T cells; further: read-out not given here; nearly all actives have a fitted effect of over 45% in size
HCMV inh: qHTS Assay for inhibitors of the human cytomegalovirus (HCMV). HFF cells, HCMV-luciferase reporter, 72 h; active compounds read low. activity change, negative = inhibition, % at 57.5 µM. actives 4.5% (n = 410,000); in the data active means activity change below about -60%; inconclusive means no clear call, values can overlap the other calls; inactive means above about -39%
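Steps: HFFs plated, 16 h 37C; compounds added; HCMV-luciferase added to MOI 1 PFU/cell; 72 h 37C; OneGlo reagent, 5 min room temperature; luminescence read, normalized to controls.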
A number is an active result; . = inactive; ? = inconclusive; / = no result given; + = active, no number; ! = not confirmed by another sample.

SMILES	Lassa entry inh	Marburg entry inh	FMDV inh	HCMV inh
CCCCc1ccc(NC(=O)c2ccc(N(C)S(C)(=O)=O)cc2)cc1	.	?	?	-81
CC(C)[Si]1(C(C)C)OCC2OC(n3cnc4c(N)ncnc43)C(N)C2O[Si](C(C)C)(C(C)C)O1 (centres undefined)	?	13µM	?	.
Cc1ccc(N(C)S(=O)(=O)c2cccc(C(=O)Nc3ccc(N4CCOCC4)cc3)c2)cc1	/	/	25µM	?
CC1=C(C)/C(=N\OS(=O)(=O)c2ccc(C)cc2)C=CC1=O	6.3µM	1.4µM	20µM	-86
Cc1ccc(NNC(=O)c2cc(C(C)(C)C)nn2Cc2ccccc2)cc1	?	.	.	.
O=C(Nc1ccc2nc3n(c(=O)c2c1)CCCC3)c1cc([N+](=O)[O-])ccc1F	3.3µM	7.1µM	20µM	/
Cc1nc2c(-c3ccc(F)cc3)c(C)nn2c(C)c1CCC(=O)Nc1ccccc1	/	/	?	.
Cc1cccc(-c2noc(-c3ccccc3NC(=O)C3CC(=O)N(c4ccccc4C)C3)n2)c1 (centres undefined)	.	.	.	.
CCc1c(C)sc2c1CCN(Cc1ccccc1)C2c1ccccc1 (centres undefined)	?	/	.	-102
CCCCC(=O)Nc1cccc(NC(=O)C(C)C)c1	.	.	.	.
CN1CCC(=NNC(=O)C(=O)Nc2ccccc2)CC1	.	.	.	.
CCn1c(N2CCN(S(=O)(=O)c3ccccc3C(F)(F)F)CC2)nc2ccccc21	?	.	?	.
Cc1ccc(S(=O)(=O)N(CC(=O)N2CCOCC2)c2ccccc2F)cc1	?	.	.	.
CC(=O)Nc1c(C(=O)N2CCOCC2)cnn1-c1ccc(C)c(C)c1	.	.	.	.
N#CC1=C(N)OC2=C(C(=O)CC(c3ccco3)C2)C1c1ccc(OCc2c(F)cccc2Cl)cc1 (centres undefined)	?	?	.	.
S=c1[nH]nc(COc2ccccc2)n1/N=C/c1c(Cl)cccc1Cl	/	/	.	-103
C/C(Cc1ccccc1)=N\NC(=O)CNC(=O)c1ccc(Br)cc1	.	.	.	.
O=C(NCCN1CCOCC1)c1ccc2c(c1)N(Cc1ccccc1)C(=O)c1ccccc1S2	/	/	.	+
COc1ccc(CC(=O)Nc2nc(C)cs2)cc1OC	.	?	.	-70
O=C(COC(=O)c1ccc[nH]c1=O)Nc1ccc(N2CCCCC2)cc1	/	/	2.5µM	-75
O=C(COc1ccc(Br)cc1CNC1CCCC1)Nc1ccccc1	.	1.8µM	.	.
CNC(=S)Nc1ccc(C23CC4CC(CC(C4)C2)C3)cc1	?	?	.	-98
COc1cc(/C=C/C(=O)OCC(=O)N2CCCc3ccccc32)ccc1O	.	1.3µM	.	.
CN(Cc1ccccc1)C(=O)C1CCN(S(=O)(=O)c2cccc3nonc23)CC1	?	.	.	.
O=C(CCCCCNC(=O)N1CCn2c1nc1ccccc12)N[C@@H](C(=O)O)c1ccccc1	/	/	.	.
SMILES	Lassa entry inh	Marburg entry inh	FMDV inh	HCMV inh
CC(Sc1ccccc1)C(=O)N(CCC#N)Cc1cccnc1 (centres undefined)	.	.	.	.
C#CC[N+](C)(C)CCCCCCCC	.	.	.	-77
Cc1ccc2c(c1)nnn2C1CCN(S(=O)(=O)c2ccc(C(=O)O)cc2)CC1	.	.	.	-67
CC(=O)c1c(C)[nH]c(C(=O)OCC(=O)NCc2ccc(Cl)cc2)c1C	/	/	?	.
CCOC(=O)CSc1cn2c(n1)CCC2	.	.	.	.
CN(C)S(=O)(=O)c1cccc(C(=O)NCC2CCCCC2)c1	.	.	.	-78
CC(C)(C)n1nnnc1C(c1cccs1)N(Cc1ccc(Cl)cc1)CC1CCCO1 (centres undefined)	?	?	?	-70
O=C(CSC1=NCCS1)Nc1nc2c(s1)CCCC2	.	.	.	-73
COc1ccccc1N1CCN(C(=O)c2ccc3c(c2)N(Cc2cc(C)ccc2C)C(=O)c2ccccc2S3(=O)=O)CC1	?	?	.	-67
CC(C)CCNC(=O)C(c1ccc(O)cc1)N(Cc1cccs1)C(=O)C1COc2ccccc2O1 (centres undefined)	16µM	?	?	-94
O=C(Cc1ccc(F)cc1)NCc1nc2cccnc2n1Cc1ccc(F)cc1	.	/	.	.
COc1cc(NC(=O)C2CC(=O)N(Cc3ccco3)C2)cc(OC)c1 (centres undefined)	.	.	.	.
CC(C)(C)n1nnnc1C(c1cccs1)N(Cc1ccccc1)Cc1cccnc1 (centres undefined)	.	.	?	.
Cc1cc(C(=O)COC(=O)c2ccc(N)c([N+](=O)[O-])c2)c(C)n1-c1ccc2c(c1)OCO2	.	.	.	-73.5
Cn1cc(SCC(=O)N2CCOCC2)c2ccccc21	/	/	.	.
O=C(O)CCSc1nnc(-c2ccc(Cl)cc2Cl)o1	?	?	.	-76
O=C(Nc1ccc(N2CCN(C(=O)c3ccco3)CC2)cc1)c1ccc([N+](=O)[O-])cc1Cl	/	/	?	.
O=C(CCN1CCN(c2ccccc2)CC1)c1ccc(Br)cc1	/	/	.	.
CCn1c(SCC(=O)c2ccc([N+](=O)[O-])cc2)nnc1-c1ccc(Cl)cc1	.	.	.	.
Cc1cc(Nc2ccccc2)nc(NCc2ccccc2)n1	?	?	.	-66
Cc1ccc(S(=O)(=O)N2CCN(C(=O)N3CCOCC3)C2c2ccc(N(C)C)cc2)cc1 (centres undefined)	?	.	.	.
CC(C)CN(C(=O)COC(=O)c1ccc(-c2ccccc2)cc1)C1CCS(=O)(=O)C1 (centres undefined)	.	.	.	.
COCCNC(=O)C1(C)CCCN(Cc2ccc(OCc3ccccc3)cc2)C1 (centres undefined)	/	/	.	.
CCCn1c(CN(C)Cc2ccccc2)nc2c1c(=O)n(C)c(=O)n2C	?	?	7.94µM	-68.1
CN1OC[C@@H]2CN(C(=O)C(C)(C)C)[C@H](c3ccc(-c4cc5ccccc5o4)cc3)C[C@@H]21	/	/	.	.
SMILES	Lassa entry inh	Marburg entry inh	FMDV inh	HCMV inh
COc1ccc(Cl)cc1NC(=O)COc1cccc(-n2cnnn2)c1	.	.	.	?
CCOC(=O)CSc1nc(Cc2ccccc2)nc2ccccc12	.	.	.	-66.3
CCCOc1ccc(CCCN=C(N)N)cc1Cl	.	?	?	-74
CCOc1cc(/C=C2\SC(=N)N(c3nccs3)C2=O)ccc1OCCN1CCOCC1	?	?	?	-70
COc1ccccc1OCCCCN1CCN(c2ccccc2OC)CC1	.	.	.	.
O=C(CCNC(=O)c1ccccc1Cl)Nc1nc(-c2ccc(F)cc2)cs1	?	.	?	-80
CCCC(=Nc1ccccc1OC)C1=C(O)CC(c2ccccc2)CC1=O (centres undefined)	.	?	.	.
COc1ccc(OC)c(S(=O)(=O)N(C)CC(=O)N2CCN(c3cccc(Cl)c3)CC2)c1	.	?	?	-103
CCOc1ccc(NC(=O)c2ccccc2NC(=O)CNC2CCCC(C)C2C)cc1 (centres undefined)	/	/	.	-66
O=C(N/N=C/c1cccc(Oc2ccccc2)c1)c1ccncc1	.	.	.	.
CCOC(=O)Cc1ccc(NC(=O)N2CCc3c(sc4c3CCCC4)C2c2ccc(F)cc2)cc1 (centres undefined)	.	/	.	.
CSc1nnc(NC(=O)c2nc(S(=O)(=O)Cc3cccc(C)c3)ncc2Cl)s1	?	?	5.62µM	-102.6
